Experimental data reported in PubChem BioAssay (EPA / NIEHS).
Activity calls are given as the source filed them. The calls were made as follows: active = hit-call score of the fitted dose curve at least 0.9, where 1 is the maximum; inactive = score below 0.9.

What follows are molecules tested on Bcl-2 (BAX) gene, BAX (gene 581) (assay: LTEA_HepaRG_BAX: Life Technologies and Expression Analysis (LTEA) Assay for Bcl-2 (BAX) gene using HepaRG (AID 2283470)). Conditions: mRNA level, 48 h; actives raise or lower the signal.
Method: LTEA_HepaRG is a cell based, multiplexed-readout assay that uses HepaRG, a human liver cell line, with measurements taken at 48 hours after chemical dosing on a 96-well plate.LTEA_HepaRG_BAX is one of 102 assay component(s) measured in the LTEA HepaRG cell culture assay. It is a marker of Cell proliferation, survival, death.Data from the assay component LTEA_HepaRG_BAX was analyzed into 1 endpoint. This assay endpoint, LTEA_HepaRG_BAX, was analyzed with bidirectional fitting relative to DMSO as the negative control and baseline of activity. Using a type of inducible reporter, measures of mRNA induction for gain or loss-of-signal activity can be used to understand regulation of transcription factor activity. To generalize the intended target to other relatable targets, this assay endpoint is annotated to the cell cycle intended target family, where the subfamily is Cell proliferation, survival, death.
A total of 1060 chemcials from the ToxCast library were tested in eight-point concentration-response experiments. Cell culture and cytotoxicity assays were conducted at Thermo Fisher Scientific's Custom Services facility (Madison, WI). A single lot of human HepaRG cells (Thermo Fisher Scientific, Frederick, MD) was used for the cell culture experiments. 96-well format collagen type I coated plates of human HepaRG cells were prepared using established methods. Briefly, cryopreserved HepaRG cells were thawed, plated at a density of approximately 100,000 cells/well in HepaRG Thaw, Plate, and General Purpose media (HPRG770, Thermo Fisher Scientific), and incubated for 48 hours. 0.5% DMSO was selected as vehicle control to balance the requisite need of DMSO in HepaRG cultures to maintain differentiation (for example, baseline metabolism, proportions of hepatocytes vs. cholangiocytes), while enabling further hepatic receptor pathway activation (for example, PXR and CAR) in response to chemical exposure. 48 hours after plating, the culture medium was replaced with HepaRG Serum-Free Incudtion Media. Cells were exposed to each test chemical in duplicate and maintained in CO2 incubators for another 48 hours. Chemical plates were thawed to room temperature and 200x concentrations of treatment groups were prepared. 8-point conentration-reponse curves were made with the highest exposure at 100 uM, followed by half-log dilutions, all in 0.5% DMSO. Each test plate contained variouse controls, induction positive controls (1mM phenobarbital), cytotoxicity positive controls ([…] aflatoxin B1), vehicle controls (0.5% DMSO), and total lysis controls (0.5% DMSO). Cell morphology images were taken using an Essen IncuCyte FLR automated microscope, with six 96-well plates imaged in about 24 minutes. Images were captured and exported and JPEG files. Spent culture media was transfered to black-well plates for the LDH assay, and remaining media was sorted at -80 C for later use. Cells were treated with RLT buffer and frozen until shipped for gene expression analysis. Total RNA was isolated from the cell suspension in 75 uL of Buffer RLT (Qiagen, Germantown, MD 20874) by Quintiles/Expression Analysis (Durham, NC) using a custom isolation procedure. Total RNA from each plate well was transferred to a preamplification plate. Fluidigm's 96.96 Dynamic ArrayTM (Fluidigm, Amsterdam, the Netherlands) technology was used for gene expression analyses by quantitative reverse transcription polymerase chain reaction (qRT-PCR, performed by Quintiles/Expression Analysis, Durham, NC)89. Standard TaqManTM Assays (Applied Biosystems/ThermoFisher Scientific, Foster City, CA) were used to assess the expression of 93 genes selected based on their selectivity and sensitivity to important hepatic receptors known to be modulated by environmental chemicals; importance in human hepatocyte functionality; and hepatotoxicity. […]
In the case of `NCCOCCOCCN`, the outcome is reported as “inactive”. With `C#CC(O)C(CC)CCCC` (stereo not given) the outcome was “inactive”. In the case of `CC(C)(O)c1ccc(CNC(=O)c2cccnc2Oc2ccc(F)cc2)cc1`, the outcome is reported as “inactive”. `CCCCCCC(CCCCCCCCCCC(=O)OCC(COC(C)=O)OC(C)=O)OC(C)=O` (stereo not given) was tested, and the outcome was “inactive”. With `CS(=O)(=O)c1ccc([C@@H](C[C@H]2CCC(=O)C2)C(=O)Nc2cnccn2)cc1Cl` the AC50 was 25.4 µM (active). With `Oc1ccc(O)cc1` the outcome was “inactive”. With `CN(C)C(=O)NC1(c2ccccc2)CCN(CC[C@@]2(c3ccc(F)c(F)c3)CN(C(=O)c3ccccc3)CCO2)CC1` the outcome was “inactive”. For `CC1(C)C(=O)NC(=O)N1CO`, the outcome was “inactive”. `S=c1[nH]c2ccccc2s1` was tested, and the outcome was “inactive”. `CN(C)C(=O)NC1(c2ccccc2)CCN(CCC[C@]2(c3ccc(Cl)c(Cl)c3)CCCN(C(=O)c3ccccc3)C2)CC1` was tested, and the AC50 was 19.6 µM (active). In the case of `CC(N)=O`, the outcome is reported as “inactive”. `Cc1cn([C@H]2C=C[C@@H](CO)O2)c(=O)[nH]c1=O` was tested, and the outcome was “inactive”. `OCC(CO)n1cnc(-c2ccc(F)cc2)c1-c1ccnc(Oc2ccccc2)n1` was tested, and the outcome was “inactive”. For `C=CCCCCCCCCCCCC`, the outcome was “inactive”. For `CCC(C)N(C)C(=O)c1cc2ccccc2c(-c2ccccc2Cl)n1` (stereo not given), the outcome was “inactive”. In the case of `CC(C)OC(=O)C(C)(C)Oc1ccc(C(=O)c2ccc(Cl)cc2)cc1`, the outcome is reported as “inactive”. For `CCCCOC(=O)CCCCC(=O)OCCCC`, the outcome was “inactive”. With `O=C(N[C@@H](c1ccccc1)[C@@H]1CCCCN1)c1cccc(C(F)(F)F)c1Cl` the outcome was “inactive”. In the case of `CCCC[C@H]1CN(CC2CCOCC2)C(=O)OC12CCN(C1(C)CCN(C(=O)c3c(C)ncnc3C)CC1)CC2`, the outcome is reported as “inactive”. For `Cc1occc(=O)c1O`, the outcome was “inactive”. For `O=[Si]=O`, the outcome was “inactive”. In the case of `Cc1c(C)c2c(c(C)c1O)CCC(C)(COc1ccc(CC3SC(=O)NC3=O)cc1)O2` (stereo not given), the AC50 is reported as 29.6 µM (active). With `O=C1OC(c2ccc(O)cc2)(c2ccc(O)cc2)c2ccccc21` the outcome was “inactive”. For `Cn1cnc2c1c(=O)[nH]c(=O)n2C`, the outcome was “inactive”. With `CO[C@@H]1COCC[C@@H]1N[C@@H]1CC[C@@](C(=O)N2CCc3ncc(C(F)(F)F)cc3C2)(C(C)C)C1` the outcome was “inactive”. For `COc1ccc(OC(F)(F)F)cc1CN[C@H]1CCCN[C@H]1c1ccccc1`, the outcome was “inactive”. In the case of `CCCCCCCC(=O)OC`, the outcome is reported as “inactive”. With `NC1CCCCC1` the outcome was “inactive”. In the case of `COC(=O)[C@H]1[C@H]2C[C@@H]3c4[nH]c5cc(OC)ccc5c4CCN3C[C@H]2C[C@@H](OC(=O)c2cc(OC)c(OC)c(OC)c2)[C@@H]1OC`, the outcome is reported as “inactive”. With `Cc1cc(Cc2ccc(N)c(C)c2)ccc1N` the outcome was “inactive”. For `CCCC(=O)O`, the outcome was “inactive”. `CCCCCCC(C=O)=Cc1ccccc1` was tested, and the outcome was “inactive”. In the case of `CSc1ccc(Oc2ccc(S(N)(=O)=O)cc2CN(C)C)cc1C`, the outcome is reported as “inactive”. For `CC(=O)OCC(COC(C)=O)OC(C)=O`, the outcome was “inactive”. In the case of `Cc1ccc(C(C)(C)C)c(O)c1`, the outcome is reported as “inactive”. For `O=C(O)c1cccnc1`, the outcome was “inactive”. For `CC(=O)S[C@H](C(=O)N[C@H]1Cc2ccccc2[C@H]2CCC[C@@H](C(=O)O)N2C1=O)C(C)C`, the outcome was “inactive”. For `CN(C)CCCN(C)CCCN(C)C`, the outcome was “inactive”. With `O=C(Oc1ccccc1)c1cccc(C(=O)Oc2ccccc2)c1` the outcome was “inactive”. With `C/C=C/c1ccc(OC)cc1` the outcome was “inactive”.
